Shown are actives, neighbours in structure and some others; about 9.2% of the full set was active somewhere.
FLuc modulator: qHTS profiling assay for firefly luciferase inhibitor/activator using purifed enzyme and Km concentrations of substrates (counterscreen for miR-21 project); purified FLuc, Km substrates, luminescence inhibition; Potency, µM (top dose mostly 57.5 µM), for the others: top-dose activity change, negative = inhibition, usual class: inhibitors; actives 6.9% (n = 360,000); AID 588342, 2011;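 note: plate controls were vehicle for no effect and reference inhibitor for full effect; nearly all actives have a fitted effect of over 55% in size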
Target sequence (P08659 whole entry, looked up): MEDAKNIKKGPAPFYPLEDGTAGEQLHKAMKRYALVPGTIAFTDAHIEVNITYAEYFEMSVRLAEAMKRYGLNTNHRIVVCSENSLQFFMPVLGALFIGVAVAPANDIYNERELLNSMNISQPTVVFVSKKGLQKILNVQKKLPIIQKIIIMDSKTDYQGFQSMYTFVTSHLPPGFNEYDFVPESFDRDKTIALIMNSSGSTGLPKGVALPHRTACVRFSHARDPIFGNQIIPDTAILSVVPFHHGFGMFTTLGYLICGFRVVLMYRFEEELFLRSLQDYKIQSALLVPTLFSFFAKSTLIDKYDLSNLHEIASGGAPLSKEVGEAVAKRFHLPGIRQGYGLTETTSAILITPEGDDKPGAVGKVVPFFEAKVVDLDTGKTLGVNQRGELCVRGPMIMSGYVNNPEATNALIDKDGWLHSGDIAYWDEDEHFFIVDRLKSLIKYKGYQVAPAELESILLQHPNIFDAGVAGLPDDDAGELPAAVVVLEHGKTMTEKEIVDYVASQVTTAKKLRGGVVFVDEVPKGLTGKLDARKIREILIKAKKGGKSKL
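Biochemical qHTS of compounds, final roughly 60 µM downward over six points, against 10 nM purified firefly luciferase using Km concentrations of substrates (10 uM D-luciferin, 10 uM ATP) in Tris acetate pH 7.5 buffer; luminescence output.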
NPC1 promoter act: qHTS Assay for NPC1 Promoter Activators | Huh7 NPC1 promoter luciferase reporter, 24 h | Potency, µM (highest dose often 9.22 µM), without a hit: top-dose activation, usual class: activators | actives 2.4% (n = 320,000); note: % of control where 0% means no effect; nearly all actives have a fitted effect of over 60% in size
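Readout is luciferase luminescence, reflecting NPC1 promoter activation in stably transfected Huh7 cells after 24 h compound exposure at 37 °C in reduced-serum medium with 10% FBS.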
Rab9 prom act: qHTS Assay for Rab9 Promoter Activators. Huh7 Rab9 promoter-luciferase reporter, luminescence, 24 h. Potency, µM (doses to about 9.22 µM), for the others: at the highest dose activation, negative = inhibition, hits mostly activators. actives 2.8% (n = 320,000). AID 485297, 2010; note: % of control where 0% means no effect; nearly all actives have a fitted effect of over 60% in size
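Measured in stably transfected Huh7 cells bearing a Rab9 promoter–luciferase construct: 24 h compound treatment at 37 °C, followed by luminescence detection.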
SMN2 splice enh: qHTS Assay for Enhancers of SMN2 Splice Variant Expression. Potency, µM (titrated, usually from 46.1 µM), inactives show at the highest dose activity change, positive = activation, most hits filed as activators. actives 2.8% (n = 210,000). HEK293 SMN2-luciferase splicing reporter, luminescence, 30-36 h; note: % of control where 0% means no effect; nearly all actives have a fitted effect of over 55% in size
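HEK293 cells carry an SMN2 […]–luciferase reporter in which exon 7 inclusion puts luciferase in frame. Cells were plated 10-12 h before compound addition, then incubated 30-36 h at 37C. ONE-Glo luminescence was read; sodium butyrate at 4.5 mM final served as control.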
ELG1 repair inh: qHTS screen for small molecules that inhibit ELG1-dependent DNA repair in human embryonic kidney (HEK293T) cells expressing luciferase-tagged ELG1. HEK293T ELG1-luciferase reporter, luminescence, 16 h; DNA damage induced by 5-fluorouridine. Potency, µM (highest dose often 46.1 µM), without a hit: at the top dose activity change, negative = inhibition, usual class: inhibitors. actives 2.3% (n = 330,000). AID 504467, 2011; note: % is set by controls: 0 for no effect and ±100 for the full control effect; nearly all actives have a fitted effect of over 55% in size
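Reporter activity after DNA damage by 5-fluorouridine is monitored. Compound-treated cells incubate 16 hr at 37 °C, then ONE-Glo is added for 30 min before luminescence reading.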
ELG1 genotox: qHTS screen for small molecules that induce genotoxicity in human embryonic kidney (HEK293T) cells expressing luciferase-tagged ELG1; HEK293T ELG1-luciferase reporter, luminescence, 16 h; Potency, µM (highest dose often 46 µM), for the others: at the highest dose activity change, positive = activation, hits mostly activators; actives 1.3% (n = 330,000); AID 504466, 2011; note: % of control where 0% means no effect; nearly all actives have a fitted effect of over 60% in size
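Quantitative HTS format in 1536-well plates. HEK293T ELG1-luciferase reporter cells receive test compound and are incubated 16 hr at 37 °C, 5% CO2; ONE-Glo added, 30 min room temperature, then luminescence read.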
* = called active by the depositor; ? = inconclusive; . = no result given; [ ] = remark or other dose. Calls come from the whole dose curve; as a rule, active = well fitted curve in the direction sought with a large enough effect; inconclusive = small, poorly fitted or top-dose-only effect, or another doubt; inactive = no such curve, though single readings can be large; an effect the other way counts as inactive or inconclusive. Potency is the fitted concentration of half-maximal effect.

SMILES	FLuc modulator	NPC1 promoter act	Rab9 prom act	SMN2 splice enh	ELG1 repair inh	ELG1 genotox
CC(C)(C)N(Cc1ccccc1)C(=O)c1cc2ccccc2o1	5%	0%	0%	.	?	-11%
Cc1ccc(S(=O)(=O)N(C)c2ccc(C(=O)NCc3ccccc3F)cc2)cc1	7%	0%	-3%	.	-3%	2%
COC(=O)c1nc2n(n1)C(c1cc(OC)ccc1OC)C=C(c1ccc(Br)cc1)N2 (stereo unspecified)	-11%	.	.	.	.	.
O=[N+]([O-])c1cc(-c2nnc(Nc3ccc(O)cc3)c3ccccc23)ccc1N1CCOCC1	-3%	0%	-10%	-11%	18µM*	-12%
CC(C)c1cc(C(=O)Nc2ccc3c(c2)OCO3)no1	3.4µM*	2.8µM*	1.6µM*	7.1µM*	?	2.1µM*
Cc1ccc2nc(NC(=O)C3CCCN(S(=O)(=O)c4cccc5nonc45)C3)sc2c1 (stereo unspecified)	-18%	-3%	-14%	.	7.3µM*	-12%
CCN1CCN(c2cc(C)c3cc(NC(=O)/C=C/c4ccc(C)cc4)ccc3n2)CC1	?	.	.	7%	.	.
CC(C)c1cc(C(=O)N2CCCC(CCC(=O)NCc3ccccc3F)C2)n(C)n1 (stereo unspecified)	6%	-13%	-14%	-43%	?	-5%
Cc1ccc(-c2cc(C(=O)Oc3ccccc3)c3cc(C)ccc3n2)cc1	21µM*	.	.	0%	.	.
CC(C)(C)NC(=O)Nc1ccccc1C(N)=O	1%	-1%	-1%	-5%	9%	-2%
CN(C(=O)c1ccc2c(c1)OCO2)C1(C(=O)NC2CCCC2)CCCCC1	1%[2.3 µM]	2%	-3%	2%	-1%	-4%
Cc1ccc(CNC(=O)c2ccc(Cn3c(SCc4ccccc4F)nc4cccnc43)cc2)cc1	6.7µM*	.	.	.	.	.
N#Cc1ccc(NC(=O)CNc2cc(S(=O)(=O)N3CCOCC3)ccc2NCC2CCCO2)cc1 (stereo unspecified)	-5%	-1%	1%	-6%	8.2µM*	-2%
Cc1ccc(-n2c(C)cc(C=C(C#N)C#N)c2C)cc1	19µM*	3%	1%	-16%	?	0%
O=C(c1ccc(C(F)(F)F)cc1)C1CCCN(C(=O)CCc2ccncc2)C1 (stereo unspecified)	-2%	-7%	-4%	.	?	-8%
COc1ccccc1OCCNC(=O)c1cccc(S(=O)(=O)N2CCN(Cc3ccccc3)CC2)c1	1%	-2%	1%	.	21µM*	-5%
CC(=O)c1cccc(NC(=O)CSC(=O)c2ccccc2)c1	17µM*	3%	11%	17%	11%	1%
O=C(O)c1cccnc1SCc1cn2cc(Cl)ccc2n1	?	0%	11%	.	15%	2%
COc1ccccc1OCCCOc1ccc(C)cc1Br	4.8µM*	?	?	?	?	18µM*
Cc1cccc(C)c1NC(=O)c1ccc(-c2ccc(Cl)cc2Cl)o1	-1%	6%	-11%	-3%	13µM*	-30%
CCOc1ccc(C(CC(=O)O)NC(=O)c2sc3ccccc3c2Cl)cc1 (stereo unspecified)	0%	1%	2%	-6%	4%	3%
CCc1ccc(NC(=O)Nc2ccon2)cc1	7.6µM*	2.2µM*	2.5µM*	.	?	?
O=C(Nc1ccc(NC(=O)c2ccco2)nc1)c1cccnc1	11µM*	2.2µM*	2µM*	11µM*	?	?
Cc1cccc(-n2nnc(C(=O)Nc3ccc(F)cc3)c2N)c1	6µM*	1.6µM*	2.8µM*	10µM*	?	13%

Compound activity from PubChem.
